Compounds with a hit are over-represented: about 21% of the library has one in this group of screens.
Shiga toxin inh: A qHTS for Small Molecule Inhibitors of Shiga Toxin | Vero cells, Shiga toxin protein synthesis inhibition reporter | inhibition, % at 38.7 µM | actives 9.2% (n = 290,000); in the data active means inhibition mostly above about 28%, no sharp cut-off; inactive means mostly below about 43%; further: 0% is about no effect
Cycloheximide cs: Cycloheximide Counterscreen for Small Molecule Inhibitors of Shiga Toxin; cell reporter, cycloheximide protein synthesis inhibition counterscreen; AID 2314, 2010; max response, %; actives 12% (n = 300,000); in the data active means max response mostly above about 13%, no sharp cut-off; inactive means mostly below about 14%; further: read at 38.3 µM for the half of the compounds with a filed dose; 0% is about no effect
NS1 inh: qHTS Assay for Inhibitors of Influenza NS1 Protein Function. AID 2326, 2010. actives 0.4% (n = 270,000). Potency, µM (series often up to 46.1 µM), for the others: top-dose activity, positive = more growth; calls by dose curve; further: potency means the concentration at half of the fitted maximal effect; actives are rising curves; nearly all actives have a fitted effect of over 50% in size
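Growth recovery, yeast-based: influenza A NS1 expressed in S. cerevisiae causes slow growth, and suppressors are detected by OD600. The parent strain without NS1 is used as positive control.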
Pf growth 48h: Primary qHTS for delayed death inhibitors of the malarial parasite plastid, 48 hour incubation; AID 504832, 2011; Potency, µM (series often up to 28.7 µM), inactives show at the top dose activity change, negative = inhibition, most hits filed as inhibitors; actives 5.9% (n = 310,000); P. falciparum luciferase growth in erythrocytes, 48 h; further: potency means the concentration at half of the fitted maximal effect; on the % scale 0 is the no-effect control and ±100 the full control effect
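Parasite viability was followed by luminescence of a genomically integrated firefly luciferase. Cultures held 0.1% parasitemia at 2% hematocrit (final), incubated under 5% CO2 at 37 C.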
Pf growth 96h: Primary qHTS for delayed death inhibitors of the malarial parasite plastid, 96 hour incubation | P. falciparum luciferase reporter growth, 96 h | Potency, µM (top dose mostly 28.7 µM), for inactives: at the top dose activity change, negative = inhibition, hits mostly inhibitors | AID 504834, 2011 | actives 6.9% (n = 320,000); further: potency means the concentration at half of the fitted maximal effect; on the % scale 0 is the no-effect control and ±100 the full control effect
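Compounds incubated with erythrocytes infected by luciferase-expressing P. falciparum (2% hematocrit, 0.05% parasitemia final) for 96 hours, 37 C in 5% CO2. Growth inhibition scored as decreased luciferase luminescence.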
SARS PLP yeast: qHTS of Yeast-based Assay for SARS-CoV PLP | S. cerevisiae expressing SARS-CoV PLpro, growth rescue | Potency, µM (series often up to 32.9 µM), inactives show at the highest dose activity, positive = growth rescue, most hits filed as activators | actives 0.19% (n = 330,000) | AID 485353, 2010; calls by dose curve; further: potency means the concentration at half of the fitted maximal effect; 0% is about no effect; nearly all actives have a fitted effect of over 55% in size
Starred values were filed as active, the others as inactive; ? = inconclusive; / = no result given; ! = not confirmed by another sample. Unless noted, the call rests on the fitted dose curve; in most records, active means well fitted inhibition curve with a large enough effect; inconclusive means small, poorly fitted or top-dose-only effect, or another doubt; inactive means no such curve, though single readings can be large or run the other way.

SMILES	Shiga toxin inh	Cycloheximide cs	NS1 inh	Pf growth 48h	Pf growth 96h	SARS PLP yeast
COc1ccc(NC(=S)N(CCc2c(C)[nH]c3ccc(C)cc23)Cc2ccco2)cc1	-14	-2	15%	-10%	?	-11%
CC(C)c1nc(CNC(=O)c2ccc(OC3CCN(Cc4ccccn4)CC3)cc2)cs1	-9	2	-2%	-25%	-36%	1%
O=C(CCOc1ccccc1)Nc1nnc(-c2ccc3c(c2)OCCO3)o1	47	21*	/	6%	21%	-2%
Cc1ccn2cc(-c3ccc(O)c(O)c3)nc2c1	-15	-9	3%	-92%	?	0%
O=C(Nc1cccc(O)c1)c1cccc(S(=O)(=O)Nc2cccc(O)c2)c1	/	-2	12%	1%	1.9µM*	8%
COc1ccc(C(=O)N2CCNC(=O)C2CC(=O)Nc2ccc(C)c(C)c2)cc1 (stereo not given)	-17	0	5%	11%	9.3µM*	-1%
Cc1nc(C(F)(F)F)ccc1C(=O)NCC(O)c1ccccc1 (stereo not given)	71*	45*	-3%	103%	86%	0%
Cc1ccc(C(=O)C(C)OC(=O)CN2C(=O)NC3(CCCC3)C2=O)cc1C (stereo not given)	/	/	/	-20%	11%	2%
CC(C)NC(=O)c1ccc(-c2ccccc2C(F)(F)F)o1	93*	44*	2%	22%	10%	-2%
C(=N\N1CCN(Cc2ccccc2)CC1)/c1ccccc1	69*	39*	4%	28%	15%	0%
CC(/C=C\C=C\c1ccccc1)=N\NC(=O)c1cncc(Br)c1	10	8	/	?	0.93µM*	1%
Nc1cccc2c1C(=O)N(C(=O)/C=C/c1cccc(F)c1)C2=O	140*	34*	/	20%	25%	-2%
OC[C@H]1O[C@@H](Oc2cc(O)cc(/C=C/c3ccc(O)cc3)c2)[C@H](O)[C@@H](O)[C@@H]1O	95*	27*	/	/	/	1%
OC[C@@H]1O[C@@H](N2CCN([C@@H]3O[C@@H](CO)[C@@H](O)[C@H](O)[C@H]3O)CC2)[C@@H](O)[C@H](O)[C@H]1O	/	/	-5%	/	/	/
Cc1noc(C)c1CSCC(=O)N(CC(C)C)c1c(N)n(Cc2ccccc2)c(=O)[nH]c1=O	/	/	/	?	-33%	/
COc1ccc(/C=C/C(=O)OC(C)CN2CCOCC2)cc1 (stereo not given)	-5	-4	7%	41%	56%	2%
CC1(C)Cc2c(cnn2-c2ccc(F)cc2)C(NC(=O)c2ccoc2)C1 (stereo not given)	5	15	-4%	-16%	?	6%
CN(C)c1ccc(C(C(=O)NCC2CCCO2)N(C(=O)c2snc(C(N)=O)c2N)c2ccccc2)cc1 (stereo not given)	-7	-7	-4%	2.9µM*	11%	4%
O=C(CSc1nc2nc3c(cc2c(=O)n1-c1ccccc1)CCCC3)Nc1ccccc1	19	7	3%	?	12µM*	-21%
CN(C)Cc1c(O)ccc2oc(Cc3ccccc3)cc12	-6	-1	-11%	0.41µM*	15%	3%
O=C1CN(C(=O)CSc2nc3ccccc3c(=O)n2Cc2ccc(F)cc2)c2ccccc2N1	-12	-5	?	12µM*	2.6µM*	14%
Cc1ccc(-c2cc(C(F)F)nc(N3CCOCC3)n2)cc1	24	1	-2%	?	?	-3%
Cc1ccc[n+](CC2OCc3ccccc3CO2)c1	-16	-2	1%	?	?	1%
CC1(C)CC(Cc2nc(=S)[nH][nH]2)C(=O)O1 (stereo not given)	20	-2	/	2%	0%	2%
COc1cc(CC(=O)Nc2ncc(C)s2)cc(OC)c1OC	-15	-2	-2%	-12%	-9%	-1%
SMILES	Shiga toxin inh	Cycloheximide cs	NS1 inh	Pf growth 48h	Pf growth 96h	SARS PLP yeast
O=C(N/N=C/c1cn(-c2ccccc2)nc1-c1cc2ccccc2o1)c1cccnc1	106*	53*	16%	?	?	-7%
CC(=O)NC(c1cc(Cl)c2cccnc2c1O)C(C)C (stereo not given)	/	/	/	3.7µM*	10µM*	1%
CCCCCCCCc1nnc(NC(=O)c2ccco2)s1	18	3	-14%	-9%	/	-15%
Cc1ccccc1CSc1ccc(-c2ccc3c(c2)OCO3)nn1	82*	49*	-3%	65%	103%	6%
COc1ccc(S(=O)(=O)NCC(=O)N(CC2CCCO2)C(C(=O)NC2CCCC2)C(C)C)cc1 (stereo not given)	5	-7	6%	-5%	-17%	-12%
C/C(=N/OC(=O)C1CC12CCC2)c1ccc(Br)cc1 (stereo not given)	156*	68*	/	17%	-4%	-2%
Fc1ccc(/C=N/n2c(-c3cccs3)n[nH]c2=S)cc1	-10	-3	17%	11%	0%	-25%
CCCNC(=O)COC(=O)c1cc(-c2ccc(OC)cc2)nc2ccccc12	14	13*	/	43%	81%	-9%
CCN(CC)c1nc(Oc2ccc(C(=O)NN)cc2)nc(Oc2ccc(C(=O)NN)cc2)n1	-18	-3	?	9.3µM*	9.3µM*	-1%
OCC1(Cc2ccccc2)CCN(Cc2cnc(-c3cccc4ccccc34)nc2)CC1	20	9	5%	?	32%	-2%
Cc1cc2[nH]c(=O)c(=O)[nH]c2cc1S(=O)(=O)Nc1cccc(Cl)c1C	-5	-1	-1%	1%	-2%	-4%
CCN(C(=O)c1cc2c(=O)[nH]c3ccc(C)cc3c2s1)c1ccc(OC)cc1	19	-1	3%	?	5.2µM*	0%
CCOC(=O)C1=C(C)NC(=O)NC1c1ccc(N2CCC(c3ccccc3)=N2)cc1 (stereo not given)	26*	11*	-14%	?	-55%	2%
C/C(=N/NC(=O)c1ccc(C)s1)c1cccc(NC(=O)c2ccoc2C)c1	37	32*	3%	5%	-10%	-8%
CC(=O)NC(NC(=S)Nc1ccc(N=Nc2ccccc2)cc1)C(Cl)(Cl)Cl (stereo not given)	71*	60*	3%	12µM*	183%	-3%
CCCCCCCCC/C(=N\O)c1ccccn1	83*	24*	-175%	?	?	-24%
CCN(CC)C(=O)COC(=O)c1cc(-c2ccc(OC)cc2)nc2ccccc12	35	23*	-9%	-3%	/	-6%
CCN1C(=O)CSc2ccc(C(=O)NCCCN3CCOCC3)cc21	1	7	3%	9%	23%	2%
CC(C)c1ccc(NC(=S)Nc2ccc3cn[nH]c3c2)cc1	73*	22*	/	65%	13%	-1%
O=C(N/N=C/c1cc(Br)cc(Br)c1O)c1ccncc1	-7	-1	/	9.3µM*	16%	-5%
CC(CCc1ccccc1)NC(=O)CCNC(=O)Cn1ccc2ccccc2c1=O (stereo not given)	1	-2	1%	3%	-4%	3%
O=C(O)c1ccccc1C(=O)NNc1cccc(Cl)n1	98*	49*	5%	161%	116%	0%
O=C(COC(=O)c1ccccc1O)NCCC1=CCCCC1	90*	47*	/	56%	56%	-4%

Screens deposited in PubChem BioAssay by National Center for Advancing Translational Sciences (NCATS).
